Some test systems named below: NCI-H23 lung; NCI-H226 lung; NCI-H322M lung; HOP-62 NSCLC; NCI-H460 lung; HOP-92 NSCLC; NCI-H522 lung; A549/ATCC NSCLC; 786-0 renal; COLO 205 colon.
Common to all, as to assay: NCI-60 one-dose screen, 48 h (100 = growth as untreated, 0 = no growth, -100 = all killed)
Details in all cases: 10 µM unless noted

SMILES strings stand for the structures. The panel holds about 83,000 compounds, 20% with a hit somewhere; the sample as a whole holds those more often.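 Negative percent growth values reflect cell death: -40 means 40% of the cells present at the start died, and -100 means all died.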 Unmarked numbers belong to inactive results. Active and inactive are the calls of the source. How the source made its calls: active means growth percent below 10; inactive means the rest.

On to `COc1cc(Nc2nc3ccccc3cc2C(=O)Nc2ccc(F)c(F)c2)cc(OC)c1OC`, for which the growth was 9.57% (active) in the experiment with NCI-H23 lung; 22.1% in the experiment on NCI-H226 lung; 53% with NCI-H322M lung; 46% with HOP-62 NSCLC; 9.51% (active) with NCI-H460 lung; 1.01% (active) in the experiment on HOP-92 NSCLC. Besides, the growth in the experiment on NCI-H522 lung was 20.4%; with A549/ATCC NSCLC it was 22.7%; in the experiment on 786-0 renal it was 34.5%; with COLO 205 colon, 9.14% (active).

In the case of `C=C1C(=O)O[C@@H]2[C@H]3[C@H](COC(C)=O)[C@@H](OC(C)=O)C[C@H]3C(=C)[C@@H](O)C[C@@H]12`, the growth is 96.2% with NCI-H23 lung; 98.8% in the experiment with NCI-H226 lung; 102% with NCI-H322M lung; 91.7% in the experiment on HOP-62 NSCLC; 103% in the experiment on NCI-H460 lung; 99.8% with HOP-92 NSCLC. The growth in the experiment with NCI-H522 lung was 73%; with A549/ATCC NSCLC, 90.6%; in the experiment with 786-0 renal it was 85.8%; in the experiment on COLO 205 colon, 100%.

On to `N#Cc1ccccc1-c1ccc(Cn2c(-c3cscn3)nc3c(Cl)cccc32)cc1`, for which the growth is 70.9% in the experiment with NCI-H23 lung; 66.2% with NCI-H226 lung; 91.6% in the experiment with NCI-H322M lung; 97.4% in the experiment on HOP-62 NSCLC; 82.6% in the experiment with NCI-H460 lung; 63.7% in the experiment on HOP-92 NSCLC. Also, the growth in the experiment on NCI-H522 lung was 44.7%; in the experiment with A549/ATCC NSCLC, 72.3%; in the experiment with 786-0 renal it was 79.8%; with COLO 205 colon, 107%.

`COc1ccc2c(c1)CC[C@@H]1[C@@H]2CC[C@]2(C)C3C(=CCC4C(=O)N(c5ccccc5)C(=O)C43)C[C@@H]12` (stereo not given in full): the growth in the experiment on NCI-H23 lung is 84.4%; in the experiment on NCI-H226 lung it was 90.8%; in the experiment with NCI-H322M lung it was 103%; with HOP-62 NSCLC it was 90.3%; with NCI-H460 lung, 93.7%; in the experiment on HOP-92 NSCLC, 99.3%. The growth in the experiment with NCI-H522 lung was 80.1%; in the experiment with A549/ATCC NSCLC, 92.3%; in the experiment on 786-0 renal, 87.7%; in the experiment on COLO 205 colon, 94.4%.

Turning to `NS(=O)(=O)c1ccc(C(=O)N=Nc2c(O)[nH]c3c(F)cccc23)cc1`, the growth with NCI-H23 lung was 94.9%; with NCI-H226 lung it was 96.8%; in the experiment on NCI-H322M lung, 98.2%; in the experiment on HOP-62 NSCLC, 97.1%; in the experiment on NCI-H460 lung, 111%; in the experiment on HOP-92 NSCLC, 98.2%. Besides, the growth in the experiment on NCI-H522 lung was 91.2%; in the experiment on A549/ATCC NSCLC, 99.9%; with 786-0 renal, 103%; with COLO 205 colon, 106%.

For `COc1ccc2nc3cc(Cl)ccc3c(NCCCNCCC(C)O)c2c1` (stereo not given), the growth was -48.8% (active) in the experiment with NCI-H23 lung; -3.4% (active) in the experiment with NCI-H226 lung; -24.8% (active) with NCI-H322M lung; -8.19% (active) in the experiment with HOP-62 NSCLC; -53.5% (active) in the experiment on NCI-H460 lung; -23.7% (active) in the experiment with HOP-92 NSCLC. The growth was -34.3% (active) in the experiment with NCI-H522 lung, -17.6% (active) in the experiment on A549/ATCC NSCLC, -49.5% (active) with 786-0 renal and -77.7% (active) with COLO 205 colon.

As for `O=C1C(=C(O)c2ccccc2)C(=O)c2ccccc21`, the growth is 103% in the experiment with NCI-H23 lung; 104% with NCI-H226 lung; 109% with NCI-H322M lung; 99.5% in the experiment on HOP-62 NSCLC; 116% in the experiment with NCI-H460 lung; 88% in the experiment with HOP-92 NSCLC. The growth is 101% with NCI-H522 lung, 105% in the experiment with A549/ATCC NSCLC, 95.6% with 786-0 renal and 121% in the experiment on COLO 205 colon.

Take `CCOC(=O)c1cnn(CC(O)CC)c1NC(=O)NCc1ccccc1C(F)(F)F` (stereo not given): the growth is 92.7% in the experiment on NCI-H23 lung; 106% in the experiment on NCI-H226 lung; 94.5% in the experiment on NCI-H322M lung; 90.8% with HOP-62 NSCLC; 110% in the experiment on NCI-H460 lung; 93.9% in the experiment with HOP-92 NSCLC. In addition, the growth with NCI-H522 lung was 70.3%; in the experiment with A549/ATCC NSCLC, 94.9%; in the experiment with 786-0 renal it was 96%; in the experiment on COLO 205 colon it was 114%.

As for `Cn1cc(-c2nonc2-c2cn(C)c3ccc(Br)cc23)c2ccccc21`, the growth in the experiment with NCI-H23 lung is 56.4%; in the experiment on NCI-H226 lung, 71.3%; in the experiment with NCI-H322M lung it was 64%; with HOP-62 NSCLC it was 25.8%; in the experiment on NCI-H460 lung, 12.9%; in the experiment with HOP-92 NSCLC, 44.4%. Besides, the growth was 8.18% (active) in the experiment on NCI-H522 lung, 40.1% with A549/ATCC NSCLC, 33.3% in the experiment on 786-0 renal and 29.6% in the experiment on COLO 205 colon.

Turning to `CC(=O)N1N=C(c2ccc(Nc3nc(Nc4ccc(F)cc4)nc(Nc4ccc(F)cc4)n3)cc2)CC1c1ccccc1` (stereo not given), the growth in the experiment on NCI-H23 lung was 90%; in the experiment with NCI-H226 lung, 102%; in the experiment with NCI-H322M lung, 92.5%; with HOP-62 NSCLC it was 85.9%; with NCI-H460 lung, 92.3%; in the experiment on HOP-92 NSCLC, 58.3%. The growth in the experiment on NCI-H522 lung is 89.4%; in the experiment with A549/ATCC NSCLC, 86.4%; with 786-0 renal, 78.5%; with COLO 205 colon, 68.5%.

In the case of `CCCN1C(=O)/C(=c2\sc3n(c2=O)NC2C(N=3)N(CC)C(=O)N2CC)c2ccccc21` (stereo not given), the growth with NCI-H23 lung was 38.8%; in the experiment on NCI-H226 lung it was 69.3%; with NCI-H322M lung it was 55%; with HOP-62 NSCLC, 50.8%; in the experiment with NCI-H460 lung, 18.5%; with HOP-92 NSCLC, 86.2%. The growth was 11.9% with NCI-H522 lung, 42% in the experiment with A549/ATCC NSCLC, 53.3% in the experiment with 786-0 renal and 23% in the experiment on COLO 205 colon.

As for `CCN(CC)CCOc1ccccc1C`, the growth is 111% with NCI-H23 lung; 116% in the experiment with NCI-H226 lung; 115% with NCI-H322M lung; 93.8% in the experiment with HOP-62 NSCLC; 109% in the experiment with NCI-H460 lung; 94.6% with HOP-92 NSCLC. In addition, the growth with NCI-H522 lung is 92.6%; in the experiment with A549/ATCC NSCLC, 98.6%; in the experiment on 786-0 renal, 98.8%; with COLO 205 colon, 111%.

The values are drawn from PubChem BioAssay (NCI).
